# Measured values: PubChem BioAssay AID584 (National Center for Advancing Translational Sciences (NCATS), 2007)
# Hit rate of the full screen: of about 71,000 compounds, about 65 (0.09%) were called active. The sample as a whole holds a higher share of actives than the screen did. Values without a mark were called inactive. The call rests on the fitted dose curve; in most records, active means well fitted curve in the direction sought with a large enough effect; inconclusive means small, poorly fitted or top-dose-only effect; inactive means flat fitted curve, though single readings scatter.
# Target: Beta-lactamase (Escherichia coli (strain K12)) (UniProt P00811)
# Sequence (P00811 whole entry, looked up): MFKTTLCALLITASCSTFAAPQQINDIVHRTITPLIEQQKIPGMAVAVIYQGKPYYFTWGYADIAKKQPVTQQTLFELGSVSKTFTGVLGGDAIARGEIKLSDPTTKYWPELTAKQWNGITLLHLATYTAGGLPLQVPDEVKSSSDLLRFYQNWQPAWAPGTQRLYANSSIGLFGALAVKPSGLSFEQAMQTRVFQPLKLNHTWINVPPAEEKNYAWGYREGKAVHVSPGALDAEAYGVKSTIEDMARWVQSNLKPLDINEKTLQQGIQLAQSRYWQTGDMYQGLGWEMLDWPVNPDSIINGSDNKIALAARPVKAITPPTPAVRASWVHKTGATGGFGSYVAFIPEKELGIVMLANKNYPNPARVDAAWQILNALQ
# Assay: Promiscuous and Specific Inhibitors of AmpC Beta-Lactamase (assay with detergent)
# Details: purified AmpC, nitrocefin hydrolysis with detergent; series mostly up to 28.7 µM; activity change, negative = inhibition: at the top concentration
# Description: NIH Molecular Libraries Screening Centers Network [MLSCN]
# NIH Chemical Genomics Center [NCGC]
# PI Name: Shoichet, Brian K.
# This aggregation profiling approach exploits the sensitivity of aggregate formation to detergent. Inhibition of b-lactamase is measured in the presence and absence of 0.01% Triton X-100. This particular assay had the prescence of 0.01% Triton X-100. See Pubchem assay "Promiscuous and Specific Inhibitors of AmpC Beta-Lactamase (assay without detergent)" for related screen. Compounds that inhibit only in the absence of detergent are considered likely promiscuous aggregators.
# A screen of 1,030 compounds was performed in Brian Shoichet's lab in 96-well format. AmpC activity was measured by following the absorbance at 480 nm. Nitrocefin is a chromogenic substrate: while nitrocefin is yellow (lmax 390 nm), the product of its hydrolysis is red (lmax 486 nm, 17,000 M-1). AmpC beta lactamase was provided by Brian Shoichet and Brian Feng, UCSF.
# NCGC Assay Protocol Summary:
# 20 mM phosphate buffer, pH 7.0
# Triton X-100: No Detergent screen: 0.0001%, Detergent screen: 0.01%.
# Buffer in columns 3 and 4 as negative control (no enzyme).
# 5.3 nM AmpC in columns 1, 2, 5-48. Titration of UCSF compound 9 control (from 10 mM, then 1:2) pin-transferred to column 2. Column 1 is neutral (100% activity).
# Six uL of reagents were dispensed to 1536-well Greiner black clear bottom plates. Compounds and controls (23 nL) were transferred via Kalypsys PinTool. The plates were incubated for 15 min at room temperature, and then 2 uL of 800 uM solution of nitrocefin was added to start the reaction. The plates were immediately transferred to and read every 20 seconds for 4 min on ViewLux (Perkin-Elmer) High-throughput CCD imager using 480 nm absorbance protocol. During dispense, reagent bottles were kept submerged into 4 deg C water bath.
# Keywords: NIH Roadmap, MLSCN, MLI, MLSMR, qHTS, NCGC, AmpC Beta-Lactamase, Aggregation
# On the % scale 0 is the no-effect control and ±100 the full control effect.
row,Structure (SMILES),"activity change, negative = inhibition"
1,O=C1c2oc3ccccc3c(=O)c2C(c2cccc(O)c2)N1c1ccccn1 (stereo unspecified),9.36%
2,O=S(=O)(c1ccc(OCC(O)CN2CCN(c3ccccc3Cl)CC2)cc1)N1CCOCC1 (stereo unspecified),2.31%
3,CC(C)N(C(=O)COC(=O)c1ccccc1C(=O)N1CCN(c2ccc(F)cc2)CC1)C(C)C,9.33%
4,C#CCN1C(=O)C(O)(CC(=O)c2cc(OC)ccc2OC)c2ccccc21 (stereo unspecified),-7.87%
5,COc1ccc(C)cc1NC(=O)CSc1nc(SC)ns1,-4.47%
6,CCON=C1C(C)(C)C(C)(C)C(C)(C)C1(C)C,-1.9% [at 5.75 µM]
7,COc1ccc(C)c(Cn2c(-c3nonc3N)nc3ccccc32)c1,-2.41%
8,CC(C)(O)[C@H]1[C@H]2OC(=O)[C@@H]1[C@]1(O)C[C@H]3O[C@]34C(=O)O[C@H]2[C@]14C,7.4%
9,c1csc(CN2CCN(Cc3cccs3)C2c2cccs2)c1,3.14%
10,COc1ccc(-n2ncc3c(N4CCCc5ccccc54)ncnc32)cc1,-4.66%
11,Cc1cc(N2C(=O)c3ccc(C(=O)NCc4ccccc4)cc3C2=O)no1,inactive
12,COc1cccc(-n2c(Cc3cc(=O)[nH]c(=O)[nH]3)nnc2SCC(=O)Nc2ccccc2)c1,11.9%
13,CCNC(=O)N1CCNC(=O)C1CC(=O)Nc1ccc(C(=O)OCC)cc1 (stereo unspecified),-4.34%
14,CC(=O)Oc1ccc(C(=O)Nc2nccs2)cc1,9.77%
15,CCc1nnc(NC(=O)c2ccc(S(=O)(=O)NC3CCCCC3)cc2)s1,10.1%
16,CC(=O)N1[C@H](C)C=C[C@]1(Cc1ccccc1)C(=O)NCc1ccccn1,13.8%
17,O=C(Cn1ccc(=O)[nH]c1=O)Nc1ccc(C(=O)O)c(O)c1,-5.4% [at 5.75 µM]
18,COC(=O)c1sc(=S)n(-c2ccccc2)c1N,-0.579%
19,CCOC(=O)c1cccc(NC(=O)CN(c2ccc(C)cc2)S(=O)(=O)c2c(C)noc2C)c1,-3.74%
20,CSCCC(NC(N)=O)C(=O)N(C)CC(=O)Nc1ccc(C)cc1 (stereo unspecified),0.529%
21,CC(C)(C)n1nnnc1C(c1ccc2ncccc2c1)N1CCSCC1 (stereo unspecified),-3.81%
22,COc1ccc2[nH]cc(CCNc3cc(-c4ccccc4CN(C)C)ncn3)c2c1,9.4%
23,CCOC(=O)CSc1nnc(CNc2nc(-c3ccccc3)cs2)n1C,6.67%
24,O=C(c1cccs1)N1CCCC(c2nc(-c3ccc(F)cc3)no2)C1 (stereo unspecified),-1.33%
25,CCCCCCCCCCCC(=O)O[C@H](CC(=O)O)C[N+](C)(C)C,-4.2%
26,O=C(CN(CC1CCCO1)C(=O)CNS(=O)(=O)c1ccccc1)NCc1ccccc1 (stereo unspecified),1.85%

row,Structure (SMILES),"activity change, negative = inhibition"
1,Cc1noc(C)c1-c1nccc(N2CCOCC2)n1,0.7%
2,CCOC(=O)N1CCN(C(=O)c2n[nH]c(=O)c3ccccc23)CC1,0.673%
3,CCCNC(=O)C1CC(=O)N(c2ccc(OCC(=O)Nc3cccc(C)c3C)cc2)C1 (stereo unspecified),10.2%
4,Cn1cccc1C1(C(F)(F)F)NCCNC1=O (stereo unspecified),-0.082%
5,Nc1nonc1-c1noc(-c2ccc(Br)o2)n1,-1.42%
6,O=C(CCCn1c(=O)oc2ccccc21)Nc1cccnc1,-2.89%
7,CCS(=O)(=O)N1CCCC(C(=O)NCCCN(C)Cc2ccccc2)C1 (stereo unspecified),-2.63%
8,COc1cccc(-n2c(SCC(=O)NC3CCCCC3)nc3n[nH]c(C)c3c2=N)c1,3.34%
9,O=c1c(-c2ccc(F)cc2)nc2cnc(N3CCOCC3)nc2n1-c1ccccc1,-2.6%
10,CC(C)c1cc(CN(C)C)c(O)c(C(C)(C)C)c1,-4.5% [at 5.75 µM]
11,Cc1ccc(CNC(=O)CN2CCN(Cc3ccc(Cl)cc3)C2=O)cc1,-1.23%
12,O=C(CCCCn1c(=O)[nH]c2ccccc2c1=O)NCc1ccc2c(c1)OCO2,14.5%
13,Cn1nc(-c2ccc(Cl)cc2)c2cc(C(=O)NCc3ccco3)sc21,12.3%
14,COC(=O)c1ccccc1NC(=O)CSc1ccccn1,0.234%
15,O=C1N(Cc2ccc3c(c2)OCO3)c2ccccc2C1(O)c1c[nH]c2ccccc12 (stereo unspecified),1.62%
16,COc1cc(C2C(C(=O)Nc3ccc(F)cc3)=C(C)Nc3nc(CCCO)nn32)cc(OC)c1OC (stereo unspecified),9.75%
17,C=C(C)COc1ccc(-c2n[nH]c(C)c2-c2ccccc2OC)c(O)c1,3.39%
18,COc1ccc(CCNC(=O)CSc2nc(C)nc3c2oc2ccccc23)cc1OC,-0.64%
19,CCCN(CCC)CCNC(=O)c1cc2c(C)nc3ccccc3c2o1,9.75%
20,Cc1ccc(C2(c3ccc(C)cc3)NC(=O)N(Cc3c(C)noc3C)C2=O)cc1,-4.23%
21,CCOc1cc(C(=O)N2CCc3cc(OC)c(OC)cc3C2)ccc1OC(F)F,-2.69%
22,CCCCn1nnnc1NCc1cc(OC)c(OC)c(OC)c1,-0.286%
23,Cc1cn(C2C=CC(CO)O2)c(=O)[nH]c1=O (stereo unspecified),-3.11%
24,C=CCNC(=O)c1ccc(C)c(Br)c1,-2.92%
25,Cc1ccc2c(CSc3nncs3)cc(=O)oc2c1,13.6%
